The source of these data is PubChem BioAssay.

Values without a mark were called inactive. For some of these results: Measured potencies and affinities stand elsewhere. Active and inactive are the calls of the source. Unless noted, no rule for the calls is given here.

Test [1] in a line: antimalarial activity against Dd2 strain (AID 2302;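 active = growth inhibition above 50% at the single 2 µM test dose, taken to imply half-maximal potency below 2 µM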;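 also: 0% = DMSO untreated growth and 100% = chloroquine plus artemisinin killed control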). The conditions noted are these: P. falciparum Dd2 in RBCs, LDH growth readout, 72 h; at 2 µM; hits give high values.
A short description of test [2]: human hepatoma cell viability loss – ATP luminescence, cytotoxicity control for P. falciparum antimalarial project, primary screen (AID 2303;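 active = inhibition above 50%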;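 also: 0% = DMSO wells and 100% = digitonin-killed cells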). Particulars: HepG2 viability, 24-48 h, at 10 µM, hits give high values.
For test [3], the target named is L-lactate dehydrogenase (Plasmodium falciparum (isolate CDC / Honduras)) (UniProt Q27743). The test is described as follows: PfLDH activity inhibition – cell lysate, 3D7 strain, counter-screen for P. falciparum growth inhibition project (AID 2304).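 Also: 0% = vehicle and 100% = reference inhibitor.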 The conditions noted are these: P. falciparum 3D7 crude extract, LDH APAD/NBT absorbance; at 2 µM; hits give high values. A general note: The purpose of a counterscreen is to sort out artefacts and off-target activity.

Test [4] is described as follows: inhibition of 3D7 malaria parasite growth – strain 3D7 (AID 2306).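 Also: 0% = DMSO wells and 100% = chloroquine plus artemisinin control wells.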 The conditions noted are these: P. falciparum 3D7 erythrocytic growth, LDH absorbance, 72 h; at 2 µM; hits give high values.
Test [5] deals with Calcium-dependent protein kinase 1 (Plasmodium falciparum (isolate 3D7)) (UniProt P62344). Nature of the test: PfCDPK1 kinase inhibitors, biochemical, TCAMS library (AID 1159585; cut-off not given, nearly all actives have IC50 up to about 0.98 µM;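 also: inhibitors leave more ATP so luminescence rises with inhibition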). Particulars: recombinant PfCDPK1, Kinase-Glo ATP depletion luminescence. (In Kinase-Glo more light means more ATP remaining.)
Test [6] addresses Plasmodium falciparum protein kinase 6 (PK6, PF3D7_1337100) (UniProt Q8IDW1). Nature of the test: PfPK6 kinase inhibitors, biochemical, TCAMS library (AID 1159586). The conditions noted are these: recombinant PfPK6, Kinase-Glo ATP depletion luminescence.
The target in test [7] is Protein kinase 7 (PK7), Plasmodium falciparum 3D7 (PF3D7_0213400) (UniProt Q7YTF7). Nature of the test: inhibition of Plasmodium PK7 catalytic activity – biochemical, TCAMS antimalarial set, Kinase-Glo luminescence (AID 1159587). Particulars: recombinant PfPK7, Kinase-Glo ATP depletion luminescence.
Test [8] deals with Calcium-dependent protein kinase 4 (Plasmodium falciparum (isolate 3D7)) (UniProt Q8IBS5). The test is described as follows: PfCDPK4 kinase inhibitors, biochemical, TCAMS library (AID 1159588; cut-off not given, nearly all actives have IC50 up to about 0.91 µM). The conditions noted are these: recombinant PfCDPK4, Kinase-Glo ATP depletion luminescence.
Calcium-dependent protein kinase 4 (Plasmodium falciparum (isolate 3D7)), sequence (Q8IBS5 whole entry, looked up): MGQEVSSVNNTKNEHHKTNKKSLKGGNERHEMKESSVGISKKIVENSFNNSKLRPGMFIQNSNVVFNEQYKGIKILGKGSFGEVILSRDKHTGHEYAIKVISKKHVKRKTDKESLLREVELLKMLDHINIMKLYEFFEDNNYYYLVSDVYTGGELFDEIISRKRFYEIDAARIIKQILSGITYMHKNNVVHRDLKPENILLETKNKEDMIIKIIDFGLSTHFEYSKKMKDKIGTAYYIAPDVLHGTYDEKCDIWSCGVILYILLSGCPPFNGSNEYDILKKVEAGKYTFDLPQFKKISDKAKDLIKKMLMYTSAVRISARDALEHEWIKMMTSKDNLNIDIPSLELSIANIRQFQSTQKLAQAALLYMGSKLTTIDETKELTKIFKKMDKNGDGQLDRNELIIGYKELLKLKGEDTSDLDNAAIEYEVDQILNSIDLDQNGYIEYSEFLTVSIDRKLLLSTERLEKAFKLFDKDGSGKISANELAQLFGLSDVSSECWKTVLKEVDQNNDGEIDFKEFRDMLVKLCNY

L-lactate dehydrogenase (Plasmodium falciparum (isolate CDC / Honduras)), sequence (Q27743 whole entry, looked up): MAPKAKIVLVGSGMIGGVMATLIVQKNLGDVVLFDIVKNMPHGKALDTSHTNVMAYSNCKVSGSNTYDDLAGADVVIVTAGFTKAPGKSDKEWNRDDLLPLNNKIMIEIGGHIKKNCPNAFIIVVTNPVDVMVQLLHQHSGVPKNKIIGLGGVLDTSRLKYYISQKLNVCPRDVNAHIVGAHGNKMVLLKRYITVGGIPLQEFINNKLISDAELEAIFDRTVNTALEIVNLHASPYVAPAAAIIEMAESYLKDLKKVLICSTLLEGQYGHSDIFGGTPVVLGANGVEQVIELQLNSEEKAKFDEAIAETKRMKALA
Plasmodium falciparum protein kinase 6 (PK6, PF3D7_1337100), sequence (Q8IDW1 1-305): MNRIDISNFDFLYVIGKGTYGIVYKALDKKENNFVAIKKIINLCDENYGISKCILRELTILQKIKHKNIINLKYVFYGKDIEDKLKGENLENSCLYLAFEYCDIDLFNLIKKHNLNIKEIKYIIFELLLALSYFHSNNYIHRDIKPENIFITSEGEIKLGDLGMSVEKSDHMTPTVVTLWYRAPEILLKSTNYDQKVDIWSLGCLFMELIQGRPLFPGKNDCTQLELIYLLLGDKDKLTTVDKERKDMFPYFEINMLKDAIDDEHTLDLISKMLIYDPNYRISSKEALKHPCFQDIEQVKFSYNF
Calcium-dependent protein kinase 1 (Plasmodium falciparum (isolate 3D7)), sequence (P62344 whole entry, looked up): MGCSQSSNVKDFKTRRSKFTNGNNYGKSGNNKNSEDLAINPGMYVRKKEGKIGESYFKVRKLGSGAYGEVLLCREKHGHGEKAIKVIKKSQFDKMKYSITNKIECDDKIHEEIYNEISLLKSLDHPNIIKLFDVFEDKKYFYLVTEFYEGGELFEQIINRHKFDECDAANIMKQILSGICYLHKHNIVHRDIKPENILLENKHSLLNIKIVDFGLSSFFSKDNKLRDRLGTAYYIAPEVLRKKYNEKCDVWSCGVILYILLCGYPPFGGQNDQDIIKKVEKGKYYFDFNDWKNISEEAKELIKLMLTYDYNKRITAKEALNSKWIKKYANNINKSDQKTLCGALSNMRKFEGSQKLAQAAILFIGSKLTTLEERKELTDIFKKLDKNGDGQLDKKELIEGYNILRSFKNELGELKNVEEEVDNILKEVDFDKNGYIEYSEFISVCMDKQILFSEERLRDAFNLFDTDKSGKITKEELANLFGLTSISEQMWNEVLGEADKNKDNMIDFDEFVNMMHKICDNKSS
Protein kinase 7 (PK7), Plasmodium falciparum 3D7 (PF3D7_0213400), sequence (Q7YTF7 1-343): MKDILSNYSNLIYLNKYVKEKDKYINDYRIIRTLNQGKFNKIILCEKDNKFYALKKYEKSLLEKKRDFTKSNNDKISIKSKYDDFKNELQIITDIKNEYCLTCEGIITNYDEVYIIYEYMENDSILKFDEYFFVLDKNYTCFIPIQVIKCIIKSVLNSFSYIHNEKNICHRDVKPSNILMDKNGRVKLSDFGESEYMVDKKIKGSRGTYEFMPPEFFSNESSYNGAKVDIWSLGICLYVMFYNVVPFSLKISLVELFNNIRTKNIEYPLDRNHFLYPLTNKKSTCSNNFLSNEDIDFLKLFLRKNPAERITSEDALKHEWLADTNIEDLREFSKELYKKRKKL

By inhibition is commonly meant the change of the read-out against control, counted positive when it falls. As for `O=S(=O)(NCCN1CCCC1)c1ccc(-c2cccc(CNCCc3cccs3)c2)cc1`, the growth inhibition in test [1] was 30%; in test [4] it was 95% (active). The inhibition was 41% in test [2] and -1% in test [3]. Moreover, the outcome in test [5], in test [6], in test [7] and in test [8] was inactive.
As for `CC(C)c1ccc(NC(=O)c2cccc(CN3CCCN(Cc4cccc(C#N)c4)CC3)c2)cc1`, the values for the growth inhibition in test [1] and in test [4] were 15% and 93% (active), respectively. In addition, the inhibition in test [2] is 48%; in test [3], -5%. The outcome in test [5], in test [6], in test [7] and in test [8] was inactive.
As to `Ic1cc(CNC2CCCCC2)ccc1OCc1cccc(COc2ccc(CNC3CCCCC3)cc2I)c1`, the growth inhibition is 34% in test [1] and 93% (active) in test [4]. Besides, the inhibition in test [2] was -1%; in test [3] it was -4%. The result in test [5], in test [6], in test [7] and in test [8] was inactive.
Consider `CC(C)Nc1cc(C(=O)N[C@@H](Cc2ccccc2)[C@H](O)CNC(C)(C)c2cccc(C(F)(F)F)c2)cc(N2CCCCS2(=O)=O)c1`, for which the growth inhibition in test [1] and in test [4] was 98% (active) each time. The figures for the inhibition in test [2] and in test [3] were 9% and 2%, respectively. In addition, the result in test [5], in test [6], in test [7] and in test [8] was inactive.
As for `CN(C)C(CNC(=O)c1cc(-c2ccncc2)c(-c2ccc(Cl)c(O)c2)o1)c1ccccc1` (stereo not given), the growth inhibition in test [1] was 28%; in test [4] it was 91% (active). Further, the inhibition in test [2] was 28%; in test [3], 0%. Further, the result in test [5], in test [6], in test [7] and in test [8] was inactive.
As for `Cc1cc(C)cc(OCC(O)CN(Cc2cc(Cl)cc(Cl)c2)C(=O)Nc2ccc(Cl)cc2)c1` (stereo not given), the growth inhibition is 43% in test [1] and 97% (active) in test [4]. Also, the values for the inhibition in test [2] and in test [3] were -9% and -2%, respectively. For the same compound, the outcome in test [5], in test [6], in test [7] and in test [8] was inactive.
As for `CCCCCCOc1ccc(C(=O)NCCCC2CCCN(CCCCCNC(=O)C=Cc3ccc(Cl)c(Cl)c3)C2)cc1` (stereo not given), the figures for the growth inhibition in test [1] and in test [4] were 12% and 96% (active), respectively. Also, the inhibition in test [2] was 20%; in test [3] it was 2%. Also, the result in test [5], in test [6], in test [7] and in test [8] was inactive.
On to `O=C(Nc1cn(-c2ccc(OCc3cccc(F)c3)c(Cl)c2)c2ncncc12)c1ccncc1`, for which the values for the growth inhibition in test [1] and in test [4] were 81% (active) and 100% (active), respectively. Further, the inhibition is 13% in test [2] and 0% in test [3]. For the same compound, the outcome in test [5], in test [6], in test [7] and in test [8] was inactive.
On to `O=C(NCCN1CCCC1)c1cccc(-c2ccc(-c3nc4ccc(F)cc4[nH]3)cc2)c1`, for which the growth inhibition in test [1] was 85% (active); in test [4], 99% (active). The inhibition in test [2] is 33%; in test [3], -3%. The outcome in test [5], in test [6], in test [7] and in test [8] was inactive.
Regarding `COc1ccc(OC(C)CNC(=O)c2cc([N+](=O)[O-])ccc2-c2ccc(OC)cc2)cc1` (stereo not given), the results for the growth inhibition in test [1] and in test [4] were 44% and 92% (active), respectively. In addition, the inhibition in test [2] is 18%; in test [3], 3%. In addition, the outcome in test [5], in test [6], in test [7] and in test [8] was inactive.
Turning to `Cc1cccc2[nH]c(-c3ccc(-c4cccc(CNCCCNS(C)(=O)=O)c4)cc3)nc12`, the results for the growth inhibition in test [1] and in test [4] were 5% and 99% (active), respectively. Also, the results for the inhibition in test [2] and in test [3] were 5% and 2%, respectively. The outcome in test [5], in test [6], in test [7] and in test [8] was inactive.
As to `NC(N)=Nc1nc(-c2cccc(NC(=O)CCCCCCCON3C(N)=NC(N)=NC34CCCCC4)c2)cs1`, the results for the growth inhibition in test [1] and in test [4] were 89% (active) and 96% (active), respectively. The values for the inhibition in test [2] and in test [3] were 1% and -8%, respectively. Further, the result in test [5], in test [6], in test [7] and in test [8] was inactive.
Take `O=C(NCc1ccccc1)NC1CCN(c2ccnc3cc(Cl)ccc23)C1` (stereo not given): the growth inhibition is 99% (active) in test [1] and 94% (active) in test [4]. Further, the inhibition in test [2] is 13%; in test [3], -2%. For the same compound, the outcome in test [5], in test [6], in test [7] and in test [8] was inactive.
Turning to `COc1ccc(-c2cccc(NC(=O)c3cccc(F)c3)c2)cc1CN1CCCN(C)CC1`, the growth inhibition was 78% (active) in test [1] and 101% (active) in test [4]. The inhibition is 42% in test [2] and 0% in test [3]. The result in test [5], in test [6], in test [7] and in test [8] was inactive.
Take `CNCCNCc1cccc(-c2cccc(-c3nc4ccc(F)cc4[nH]3)c2)c1`: the growth inhibition is 15% in test [1] and 98% (active) in test [4]. Also, the inhibition in test [2] was 20%; in test [3], -2%. Besides, the result in test [5], in test [6], in test [7] and in test [8] was inactive.
Turning to `Cc1cc(NC(=O)c2cccs2)ccc1OC1CCN(Cc2ccccc2)C1` (stereo not given), the growth inhibition in test [1] is 87% (active); in test [4] it was 84% (active). For the same compound, the inhibition is 7% in test [2] and -1% in test [3]. Moreover, the outcome in test [5], in test [6], in test [7] and in test [8] was inactive.
For `NOCCCCOc1ccc(Cl)cc1`, the growth inhibition in test [1] was -1%; in test [4], 98% (active). Also, the figures for the inhibition in test [2] and in test [3] were 2% and -4%, respectively. Moreover, the result in test [5], in test [6], in test [7] and in test [8] was inactive.
With `Cc1cccc(C(=O)Nc2ccnc(N3CCC(N(C)Cc4ccc(C#N)cc4)CC3)c2)c1`, the figures for the growth inhibition in test [1] and in test [4] were 6% and 94% (active), respectively. The results for the inhibition in test [2] and in test [3] were 12% and -4%, respectively. Moreover, the outcome in test [5], in test [6], in test [7] and in test [8] was inactive.
With `Oc1ccc2[nH]c(-c3ccc(F)cc3F)nc2c1CN1CCC(O)(c2ccccc2)CC1`, the growth inhibition was 70% (active) in test [1] and 96% (active) in test [4]. Besides, the inhibition is 16% in test [2] and -2% in test [3]. In addition, the result in test [5], in test [6], in test [7] and in test [8] was inactive.
On to `Cc1cccc(CC2CC(=O)N(c3ccc([N+](=O)[O-])cc3)C2=O)c1` (stereo not given), for which the values for the growth inhibition in test [1] and in test [4] were 1% and 95% (active), respectively. The figures for the inhibition in test [2] and in test [3] were 11% and 2%, respectively. For the same compound, the outcome in test [5], in test [6], in test [7] and in test [8] was inactive.
